# Assay results published in the supplement of paper PMC7801607.
# What was measured:
# CHO = test: % viability of CHO cells (MTT); higher = less toxic; conditions: 48 h
# Summary of the method: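 CHO cells seeded at 10^6 cells/well were exposed to compound at 2 or 20 µM for 48 h. Survival, as percent of untreated cells, was measured with the colorimetric tetrazolium (MTT) assay.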
# HepG2-A16-CD81 = test: % inhibition of HepG2 viability (CellTiter-Glo); higher = more toxic; conditions: 5 µM
# [1] = test system: Plasmodium falciparum NF54 stage IV/V gametocytes; test: % inhibition of gametocyte viability (PrestoBlue); higher = more inhibition; conditions: 48 h
# Summary of the method: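 Compound was tested at 1 or 5 µM against Stage IV/V NF54 gametocytes plated at 100 µL/well (2% gametocytaemia, 5% haematocrit). After 48 h of stationary, hypoxic incubation at 37 °C, 10 µL PrestoBlue was added for 2 h before reading 612 nm fluorescence from 70 µL of transferred supernatant. Gametocyte viability inhibition, as a percentage, was scaled against vehicle and kill controls from a single run.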
# [2] = test system: Plasmodium falciparum NF54 asexual blood stage; test: % inhibition of asexual blood stage proliferation (pLDH); higher = more inhibition; conditions: 72 h
# Summary of the method: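 In 96-well plates, compound at 2 or 20 µM was added to Plasmodium falciparum NF54 ring-stage cultures (1% haematocrit, 2% parasitaemia). Plates were incubated for 72 h at 37 °C in 4% CO2, 3% O2 and 93% N2, and survival was then read at 620 nm using the parasite lactate dehydrogenase assay. Inhibition of asexual proliferation, expressed as a percentage, was normalised to controls.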
# [3] = test system: Plasmodium falciparum NF54 stage IV/V gametocytes; test: % inhibition of gametocyte viability (ATP bioluminescence); higher = more inhibition; conditions: 24 h
# Summary of the method: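 Density gradients were used to enrich stage IV/V NF54 gametocytes, which were then seeded into 96-well plates at 30,000 per well with compound at 1 or 5 µM. The plates were incubated at 37 °C for 24 h, and ATP was measured with the Promega BacTiter Glo bioluminescence system. Percent inhibition of gametocyte viability was normalised to the plate controls from a single run.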
# [4] = test system: Plasmodium falciparum NF54 stage IV/V gametocytes; test: % inhibition of gametocyte viability (luciferase reporter); higher = more inhibition; conditions: 48 h
# Summary of the method: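 Percent inhibition was normalised to controls from a single run. Stage IV/V gametocytes of the NF54-Pfs16-GFP-Luc line, at 2% gametocytaemia and 2% haematocrit, were exposed to compound at 1 or 5 µM for 48 h at 37 °C under stationary, hypoxic conditions. Luminescence was then read from 30 µL lysate mixed with 30 µL Promega luciferin substrate on a GloMax-Multi+ reader with 10 s integration.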
# [5] = test system: Plasmodium berghei ANKA liver stage in HepG2-A16-CD81; test: % inhibition of liver stage parasite viability (luciferase); higher = more inhibition; conditions: 5 µM; 48 h
# Protocol: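 Single-concentration screen of the MMV Pandemic Response Box. P. falciparum NF54 asexual blood stages: pLDH assay, 72 h at 37 °C, 2 and 20 µM, n=2. Stage IV/V gametocytes (NF54): luciferase reporter (NF54-Pfs16-GFP-Luc, 48 h), ATP bioluminescence (24 h) and PrestoBlue (48 h) at 1 and 5 µM, n=1. P. berghei liver stage (luciferase in HepG2-A16-CD81, 48 h post infection) at 5 µM, n=4. All normalised to DMSO and kill controls as % inhibition.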
# 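For % inhibition of HepG2 viability (CellTiter-Glo) in this document: HepG2-A16-CD81 hepatoma cells plated as in the liver-stage assay but without sporozoites, with DMSO wells as negative and 25 µM puromycin as positive control.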
Structure (SMILES),% viability of CHO cells (CHO; 2 µM),% viability of CHO cells (CHO; 20 µM),% inhibition of HepG2 viability (HepG2-A16-CD81),% inhibition of gametocyte viability ([1]; 1 µM),% inhibition of gametocyte viability ([1]; 5 µM),% inhibition of asexual blood stage proliferation ([2]; 2 µM),% inhibition of asexual blood stage proliferation ([2]; 20 µM),% inhibition of gametocyte viability ([3]; 1 µM),% inhibition of gametocyte viability ([3]; 5 µM),% inhibition of gametocyte viability ([4]; 1 µM),% inhibition of gametocyte viability ([4]; 5 µM),% inhibition of liver stage parasite viability [5]
Cc1c[nH]c(=O)nc1NCc1ccccc1,36.1%,22.7%,-0.05%,6.6%,11.5%,22.3%,60.5%,< 0%,< 0%,< 0%,4.07%,18.3%
Cc1ccc(S(=O)(=O)Nc2cccc3cccnc23)cc1,76%,-0.468%,-5.32%,13.9%,< 0%,55%,103%,< 0%,47.3%,< 0%,5.04%,27.6%
CCc1nc2ccc(Cl)cn2c1C(=O)NCc1ccc(N2CCC(c3ccc(OC(F)(F)F)cc3)CC2)cc1,91.1%,113%,7.13%,22%,< 0%,31.7%,102%,< 0%,< 0%,4.46%,< 0%,72.1%
O=C(O)c1cc(-c2ccccc2)nc2ccccc12,114%,94%,-0.148%,< 0%,< 0%,27%,90.2%,1.38%,< 0%,1.7%,< 0%,38.5%
O=C(CCc1ccc2c(c1)OCO2)NCc1ccc(-c2ccccc2F)cc1,87.7%,94.9%,8.8%,< 0%,< 0%,-4.07%,-11.2%,4.23%,< 0%,< 0%,< 0%,43.9%
CC(=O)N[C@H](C)C(=O)N[C@H](Cc1ccccc1)C(=O)O,91.7%,87.7%,8.11%,< 0%,-0.199%,24.6%,81.8%,< 0%,< 0%,17.2%,< 0%,0.6%
Fc1ccc2c(/C=C/c3cccnc3)c[nH]c2c1,107%,117%,0.955%,< 0%,6.61%,4.51%,61.2%,< 0%,< 0%,< 0%,< 0%,–
NCC(=O)Nc1ccc(-n2nc(C(F)(F)F)cc2-c2ccc3c(ccc4ccccc43)c2)cc1,124%,64.1%,9.92%,22.9%,12.6%,1.4%,67.6%,31%,93.6%,< 0%,< 0%,20.2%
CCCCCCCCC(CP(=O)(O)C(C)N)C(=O)O (centres undefined),97.4%,137%,-1.01%,< 0%,< 0%,17.8%,95.7%,< 0%,< 0%,< 0%,10.2%,24.3%
NCCCc1ccccc1C(=O)Nc1ncc([N+](=O)O)s1,104%,62.7%,0.282%,32.9%,23.9%,-16.4%,-1.52%,0.0401%,< 0%,< 0%,< 0%,7.1%
O=S(=O)(Nc1ccccc1)c1ccc(NC(=S)Nc2ccccc2)cc1,84.1%,81.9%,-1.98%,7.06%,6.95%,43.6%,45.2%,< 0%,< 0%,< 0%,< 0%,25.7%
CCOCc1nc2c(N)nc3ccccc3c2n1CC(C)(C)O,84%,69.2%,8.2%,8.02%,14.8%,58%,77%,< 0%,< 0%,2.74%,5.55%,18.3%
O=C(O)CCNC(=O)c1ccccc1,112%,60.6%,-2.32%,< 0%,-0.209%,25.9%,15.9%,< 0%,< 0%,< 0%,6.13%,–
O=C(O)C(Cc1c[nH]c2ccccc12)N1C(=O)c2ccccc2C1=O (centres undefined),89.9%,92%,-0.93%,< 0%,< 0%,33.4%,72.4%,8.39%,< 0%,13%,22.9%,–
O=C(O)CSc1cc(NS(=O)(=O)c2cccc3cccnc23)c2ccccc2c1O,95.5%,80.9%,2.37%,< 0%,29.3%,70.5%,81%,0.374%,< 0%,< 0%,< 0%,–
Cc1ccc(NC(=O)c2ccc(CN3CCN(C)CC3)cc2)cc1Nc1nccc(-c2cccnc2)n1,87.6%,50.2%,6.65%,< 0%,< 0%,60.6%,98.3%,< 0%,< 0%,0.104%,< 0%,–
COc1cc(NS(=O)(=O)c2ccc(C)cc2)c2ncccc2c1,118%,94.1%,-7.96%,< 0%,0.605%,45.4%,75.7%,1.27%,62.2%,3.47%,1.7%,–
O=C1[C@H](CC[C@H](O)c2ccc(F)cc2)[C@@H](c2ccc(O)cc2)N1c1ccc(F)cc1,94.9%,113%,-3.46%,< 0%,< 0%,43.1%,61%,< 0%,< 0%,2.9%,4.53%,–
